Results on 39 compounds are retold here after PubChem BioAssay (NCI).

This is part of a sample that, as a whole, favours compounds with a hit. Of some 83,000 tested, about 20% had one in any assay.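 The endpoint reported here, percent growth, reads 100 for growth as untreated, 0 for no net growth and -100 for all cells dead.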 A number with no mark means an inactive call. The source made the active and inactive calls. Rule for the calls: active = growth percent below 10; inactive = the rest.

The test system of this test is OVCAR-8 ovarian. Nature of the test: NCI-60 one-dose screen, 48 h (100 = growth as untreated, 0 = no growth, -100 = all killed). Conditions: 10 µM unless noted.
For the compound `CSc1nc(N)n2nccc2n1`, the growth was 98.5%. The same measure for `Cc1nnc(-c2cc3c(ccc4ccccc43)oc2=O)c2cn(-c3ccc(Cl)cc3)nc12`: 96.3%; for `COc1ccc(CNCCCN2C(=O)c3ccc4c5c(ccc(c35)C2=O)C(=O)N(CCCNCc2ccc(OC)c(OC)c2OC)C4=O)c(OC)c1OC`: -51.1% (active). Take `CCCCCCCCCCCCOC(=N)N(C)C`: the growth is 98.9%. The same measure for `COCC(=O)NNc1[nH]c(-c2ccc(OC)cc2)cc1C#N`: 113%. Under `c1cc(C2CCCCC2)ccc1OCCCCCCN1CCNCC1` stands 48%; under `O=C(CCCC(=O)Nc1ccc(Cn2nnc3cc(Cl)c(Cl)cc32)cc1)Nc1ccc(CN2N=NC3C=C(Cl)C(Cl)=CC32)cc1` (centres undefined), 76.3%; under `COc1cc(N)c2nccc(C)c2c1OC`, 96.4%. Consider `COc1ccc(Cn2cc3c(c2)-c2oncc2CC3)cc1OC`, for which the growth was 24.5%. For the compound `Brc1c(-c2ccncc2)nc2n1CCS2`, the growth was 94.6%. Under `CCc1c(C)c2ccc(OCC(=O)N=Nc3c(O)[nH]c4ccccc34)c(C)c2oc1=O` stands -11.3% (active). Under `Nc1ccc(N=Nc2ccccc2)c2cc(S(=O)(=O)O)ccc12` stands 96.5%; under `CC(C)CSc1nc(-c2ccc(F)cc2)c(C#N)c(N2CCCCC2)n1`, 94%. The same measure for `Cc1ccc2c(O)c(O)cc(NC(C)CCCN)c2n1` (centres undefined): 30.7%; for `CCn1cnc(C[C@H](NC(=O)[C@@H](NC(=O)Nc2cc(C(F)(F)F)cc(C(F)(F)F)c2)C(C)(C)C)C(=O)OC)c1`: -79.5% [100 µM] (active); for `CC(C)OCC1CO1` (centres undefined): 113%.

As for `COc1ccc(-c2nnc(SCC(=O)Nc3ccc(C(=O)/C=C/c4cc(OC)c(OC)c(OC)c4)cc3)n2-c2ccccc2)cc1OC`, the growth was 15.9% [100 µM]. Turning to `[N-]=[N+]=Nc1ncc(-c2ccc(C(F)(F)F)cc2)c(NC2CCCCCC2)n1`, the growth is 37.2% [100 µM]. In the case of `CC(C)(C)c1cc(C[P+](c2ccc(Cl)cc2)(c2ccc(Cl)cc2)c2ccc(Cl)cc2)cc(C(C)(C)C)c1O`, the growth was 85.8%. For `O=C(OCC1CC2(Cl)C(Cl)=C(Cl)C1(Cl)C2(Cl)Cl)C1C(C(=O)OCC2CC3(Cl)C(Cl)=C(Cl)C2(Cl)C3(Cl)Cl)C2(Cl)C(Cl)=C(Cl)C1(Cl)C2(Cl)Cl` (centres undefined), the growth was 104%. The same measure for `O=S(=O)(Cc1cccc2c(CS(=O)(=O)c3ccc(Cl)cc3)cccc12)c1ccc(Cl)cc1`: 71.1%. The same measure for `O=C(/C=C1\C(=O)N(Cc2ccccc2)c2ccccc21)c1ccc(OCCN2CCCCC2)cc1`: 7.86% (active); for `CC(C)(C)C(=O)CCCCCCCC/C=C/CCCC(O)c1ccco1` (centres undefined): 104%. Under `CC(=O)CCS(=O)c1ccccc1` (centres undefined) stands 104%; under `O=P(OCCCl)(OCCCl)C(O)c1ccccc1Cl` (centres undefined), 104%. As to `CC1(C)C(O)NC(Cl)=C(C#N)C1(C#N)C#N` (centres undefined), the growth is 103%. Under `COc1ccc(C(O)(c2ccccc2)C(C(=O)O)c2ccccc2)cc1` (centres undefined) stands 107%; under `O=C(O)CC1Cc2ccccc2C1C(=O)O` (centres undefined), 101%. The same measure for `O=c1[nH]c(=S)[nH]c(O)c1/C=C1\C=Nc2ccccc21`: 48.6%. Under `O=C1NCCN1/N=C/c1c(Cl)nc2n1CCS2` stands 115%; under `CCCC(=O)Nc1ccccc1C(=O)O`, 91.1%. As to `CC(C)OC(=O)Nn1cnc2ccccc21`, the growth was 111%. The same measure for `O=C(NC1CCN(Cc2ccccc2)CC1)c1cc(-c2cccnc2)nc2ccc(Cl)cc12`: 77.5%; for `O=S(=O)(O)c1ccc2c(c1)Sc1cc(S(=O)(=O)O)ccc1O2`: 104%; for `CCCCCc1ccnc(CC(=O)c2ccc(OC)cc2)c1`: 86.1%. For the compound `COc1ccc(-c2nc(SCC(C)C)nc(Nc3ccc([N+](=O)[O-])cc3)c2C#N)cc1`, the growth was 93.4%.

Turning to `COc1cc2ncnc(Nc3ccc4c(cnn4C(=O)Nc4ccccc4)c3)c2cc1OC`, the growth is 103%.

For the compound `CCCCCSc1ccc2nc(NC(=O)OCC)sc2c1`, the growth was 43.6%. The same measure for `COc1ccc(C2=C/C(=C\c3ccc(Cl)cc3)C(=O)NN2C(=S)NN)cc1`: 94.2%.
